These results are taken from ChEMBL document CHEMBL3988442, “University of Dundee, Small-Polar-MMV Screening Library” (2021).

For some of these results: Potency and affinity values are given separately.

What all share (parameters): scale not given: direction of the effect not stated beside the values
For assay [1], the target named is Protein translocase subunit SecA (Escherichia coli (strain K12)) (UniProt P10408). The experiment in a line: Assay to Identify E. coli SecA ATPase Inhibitors. Type of assay: functional. As to conditions: 30 µM.
Chain of Protein translocase subunit SecA (Escherichia coli (strain K12)) (P10408 whole entry): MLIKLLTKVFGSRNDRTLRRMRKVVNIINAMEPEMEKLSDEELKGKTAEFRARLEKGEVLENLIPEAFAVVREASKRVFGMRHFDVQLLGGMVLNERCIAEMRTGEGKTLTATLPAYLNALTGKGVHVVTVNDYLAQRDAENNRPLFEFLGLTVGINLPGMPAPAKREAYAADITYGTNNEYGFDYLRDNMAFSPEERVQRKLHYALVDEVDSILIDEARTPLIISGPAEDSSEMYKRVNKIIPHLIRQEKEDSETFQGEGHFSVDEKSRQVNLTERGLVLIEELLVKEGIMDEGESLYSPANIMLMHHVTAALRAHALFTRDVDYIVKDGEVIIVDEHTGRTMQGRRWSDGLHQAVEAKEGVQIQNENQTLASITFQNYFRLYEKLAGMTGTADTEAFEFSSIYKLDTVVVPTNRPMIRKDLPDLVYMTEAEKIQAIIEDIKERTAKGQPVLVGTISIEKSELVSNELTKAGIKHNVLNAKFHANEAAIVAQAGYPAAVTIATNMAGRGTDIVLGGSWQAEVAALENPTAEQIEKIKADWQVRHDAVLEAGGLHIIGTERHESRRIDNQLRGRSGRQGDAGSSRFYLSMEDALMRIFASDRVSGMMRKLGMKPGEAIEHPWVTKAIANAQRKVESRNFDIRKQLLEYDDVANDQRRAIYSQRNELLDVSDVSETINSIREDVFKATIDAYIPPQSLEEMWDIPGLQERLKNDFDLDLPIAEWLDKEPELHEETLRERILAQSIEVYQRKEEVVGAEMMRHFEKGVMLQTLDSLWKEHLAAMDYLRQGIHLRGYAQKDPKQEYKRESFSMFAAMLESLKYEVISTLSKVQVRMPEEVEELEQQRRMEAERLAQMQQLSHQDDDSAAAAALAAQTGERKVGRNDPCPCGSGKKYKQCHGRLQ
For assay [2], the target named is T1, Ubiquitin-activating enzyme e1, putative (Leishmania donovani (strain BPK282A1)) (UniProt E9BSI1).
T1 sequence (whole entry): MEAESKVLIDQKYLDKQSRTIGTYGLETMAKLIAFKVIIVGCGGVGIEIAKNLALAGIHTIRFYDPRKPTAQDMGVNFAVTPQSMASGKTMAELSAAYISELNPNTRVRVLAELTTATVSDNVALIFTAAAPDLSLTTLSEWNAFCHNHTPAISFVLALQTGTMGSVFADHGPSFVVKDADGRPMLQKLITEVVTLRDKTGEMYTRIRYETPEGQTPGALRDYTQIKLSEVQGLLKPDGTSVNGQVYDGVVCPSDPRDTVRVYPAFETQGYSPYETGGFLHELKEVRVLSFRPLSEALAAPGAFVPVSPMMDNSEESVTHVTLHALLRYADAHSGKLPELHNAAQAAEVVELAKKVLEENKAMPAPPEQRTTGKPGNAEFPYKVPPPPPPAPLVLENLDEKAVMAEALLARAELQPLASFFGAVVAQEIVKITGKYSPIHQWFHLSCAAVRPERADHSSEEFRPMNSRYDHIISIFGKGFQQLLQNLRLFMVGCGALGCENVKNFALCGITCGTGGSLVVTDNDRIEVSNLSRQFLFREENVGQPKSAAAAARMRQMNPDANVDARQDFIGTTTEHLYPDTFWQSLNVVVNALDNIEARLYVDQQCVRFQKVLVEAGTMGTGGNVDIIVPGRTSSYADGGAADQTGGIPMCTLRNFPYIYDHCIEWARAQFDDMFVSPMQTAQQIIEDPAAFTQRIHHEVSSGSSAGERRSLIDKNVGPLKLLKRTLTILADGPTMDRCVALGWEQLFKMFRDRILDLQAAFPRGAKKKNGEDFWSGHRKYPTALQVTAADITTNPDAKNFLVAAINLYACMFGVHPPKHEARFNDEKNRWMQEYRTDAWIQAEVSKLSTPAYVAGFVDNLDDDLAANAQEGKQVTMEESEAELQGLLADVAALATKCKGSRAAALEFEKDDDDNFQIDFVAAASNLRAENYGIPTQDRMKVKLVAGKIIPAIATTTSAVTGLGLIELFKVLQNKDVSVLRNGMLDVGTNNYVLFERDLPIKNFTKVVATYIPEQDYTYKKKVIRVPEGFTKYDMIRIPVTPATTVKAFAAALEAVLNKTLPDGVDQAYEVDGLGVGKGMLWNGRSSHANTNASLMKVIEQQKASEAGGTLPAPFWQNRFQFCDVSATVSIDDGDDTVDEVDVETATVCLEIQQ
As to the kind of experiment: Leishmania donovani Ubiquitin Activating Enzyme (LdE1). Type of assay: functional. As to conditions: 30 µM.

The target in assay [3] is AMP-activated protein kinase, AMPK (Homo sapiens) (UniProt P54646+O43741+P54619+Q9UGJ0+Q9Y478+Q13131+Q9UGI9). As to the kind of experiment: AMP-dependent Kinase enzyme assay. An in vitro enzyme assay that detects ADP turnover that is directly proportional to AMPK activity. This uses naive AMPK that is activated during the assay with MK-8722. Type of assay: functional. As to conditions: 30 µM.

The target in assay [4] is Sialic acid-binding Ig-like lectin 9 (Homo sapiens) (UniProt Q9Y336). As to the kind of experiment: Hs-Siglec9 ALPHAscreen SOP 20170721. The conditions noted are these: 10 µM. (In general: Bead proximity is the source of the signal in Alpha formats.)
Chain of Sialic acid-binding Ig-like lectin 9 (Homo sapiens) (Q9Y336 whole entry): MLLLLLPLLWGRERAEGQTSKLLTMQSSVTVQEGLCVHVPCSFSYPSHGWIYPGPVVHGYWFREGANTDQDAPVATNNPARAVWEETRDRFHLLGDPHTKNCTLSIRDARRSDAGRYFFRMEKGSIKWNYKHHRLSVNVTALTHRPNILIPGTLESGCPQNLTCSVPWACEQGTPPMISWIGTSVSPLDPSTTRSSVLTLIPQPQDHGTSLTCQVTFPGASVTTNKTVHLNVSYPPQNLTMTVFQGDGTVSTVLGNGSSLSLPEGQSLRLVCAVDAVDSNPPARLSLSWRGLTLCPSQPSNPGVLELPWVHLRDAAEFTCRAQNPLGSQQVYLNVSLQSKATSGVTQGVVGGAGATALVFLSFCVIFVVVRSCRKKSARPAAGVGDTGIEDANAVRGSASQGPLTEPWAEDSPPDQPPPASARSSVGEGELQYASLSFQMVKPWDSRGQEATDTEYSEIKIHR
The test system of the next assay is Trypanosoma cruzi. As to the kind of experiment: Trypanosoma cruzi phosphomannomutase and mannose-1-phosphate guanylyltransferase assay. The conditions noted are these: 10 µM. Type of assay: functional.
Assay [5] concerns the target T2, Arginase-2, mitochondrial (Homo sapiens) (UniProt P78540).
T2 sequence (whole entry): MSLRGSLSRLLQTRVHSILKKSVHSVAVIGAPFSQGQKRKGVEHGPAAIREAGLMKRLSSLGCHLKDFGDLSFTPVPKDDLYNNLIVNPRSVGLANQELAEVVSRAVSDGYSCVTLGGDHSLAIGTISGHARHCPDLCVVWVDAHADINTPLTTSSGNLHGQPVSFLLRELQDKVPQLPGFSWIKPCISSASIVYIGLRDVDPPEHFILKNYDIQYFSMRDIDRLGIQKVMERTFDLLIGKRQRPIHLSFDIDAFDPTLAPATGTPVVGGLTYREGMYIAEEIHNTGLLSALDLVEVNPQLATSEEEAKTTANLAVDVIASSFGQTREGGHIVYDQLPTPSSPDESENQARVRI
The experiment in a line: in vitro enzyme assay to detect the production of urea directly proportional to the activity of Arginase II. Further: in the data most compounds retested in dose-response had high values. As to conditions: 33.3 µM. Type of assay: functional.

Assay [6] concerns the target T3, Proteasome subunit beta (Trypanosoma cruzi) (UniProt O96673).
T3 sequence (whole entry): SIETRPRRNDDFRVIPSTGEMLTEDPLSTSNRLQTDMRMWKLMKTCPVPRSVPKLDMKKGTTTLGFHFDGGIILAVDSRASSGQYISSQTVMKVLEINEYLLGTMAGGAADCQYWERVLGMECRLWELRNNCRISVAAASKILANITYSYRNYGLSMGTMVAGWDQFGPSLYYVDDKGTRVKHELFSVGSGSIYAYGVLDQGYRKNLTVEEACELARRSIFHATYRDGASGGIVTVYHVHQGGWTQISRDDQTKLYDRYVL
As to the kind of experiment: Trypanosoma cruzi proteasome chymotrypsin-like activity (TcProtChymo) assay. Further: in the data most compounds retested in dose-response had high values. Type of assay: functional. The conditions noted are these: 9.37 µM.

The species named for the next assay is Homo sapiens. As to the kind of experiment: To identify inhibition of the IFN signalling (Jak-Stat) pathway via expression of an eGFP reporter gene under the control of an IFN-stimulated response element (ISRE) containing MxA promoter. The conditions noted are these: 30 µM. Type of assay: functional. On the technique in general: A reporter such as luciferase makes a cellular process visible.

The target of assay [7] is T4, Tyrosyl-tRNA synthetase, putative (Trypanosoma cruzi (strain CL Brener)) (UniProt Q4DSP6).
T4 sequence (whole entry): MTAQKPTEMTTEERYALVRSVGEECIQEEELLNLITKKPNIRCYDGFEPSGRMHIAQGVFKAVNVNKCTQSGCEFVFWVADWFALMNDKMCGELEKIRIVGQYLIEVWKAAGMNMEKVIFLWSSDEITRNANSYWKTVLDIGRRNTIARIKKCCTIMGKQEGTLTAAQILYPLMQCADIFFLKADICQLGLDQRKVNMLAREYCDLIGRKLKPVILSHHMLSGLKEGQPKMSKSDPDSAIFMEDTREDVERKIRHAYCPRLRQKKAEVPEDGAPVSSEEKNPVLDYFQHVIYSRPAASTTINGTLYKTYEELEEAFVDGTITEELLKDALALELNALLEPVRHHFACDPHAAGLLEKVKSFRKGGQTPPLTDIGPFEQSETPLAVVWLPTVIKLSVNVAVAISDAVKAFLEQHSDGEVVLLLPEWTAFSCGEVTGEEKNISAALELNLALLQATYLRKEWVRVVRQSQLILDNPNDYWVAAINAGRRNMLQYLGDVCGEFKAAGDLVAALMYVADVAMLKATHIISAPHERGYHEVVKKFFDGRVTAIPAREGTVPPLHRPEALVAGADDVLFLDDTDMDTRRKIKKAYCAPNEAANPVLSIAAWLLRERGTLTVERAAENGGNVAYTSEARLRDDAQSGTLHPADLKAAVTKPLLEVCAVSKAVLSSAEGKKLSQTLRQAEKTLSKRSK
As to the kind of experiment: Trypanosoma cruzi tyrosyl tRNA synthetase (TcYRS) _High Tyrosine SOP. Further: in the data most compounds retested in dose-response had high values. Type of assay: functional. As to conditions: 30 µM.

The target in assay [8] is T4, Tyrosyl-tRNA synthetase, putative (Trypanosoma cruzi (strain CL Brener)). As to the kind of experiment: Trypanosoma cruzi tyrosyl tRNA synthetase (TcYRS) SOP. Type of assay: functional. As to conditions: 30 µM.
The target in assay [9] is Chromo domain-containing protein 1 (Saccharomyces cerevisiae (strain ATCC 204508 / S288c) (Baker's yeast)) (UniProt P32657). The experiment in a line: ScCHD-1 Enzyme Inhibition Assay. Further: in the data most compounds retested in dose-response had high values. Type of assay: functional. As to conditions: 30 µM.
Chain of Chromo domain-containing protein 1 (Saccharomyces cerevisiae (strain ATCC 204508 / S288c) (Baker's yeast)) (P32657 whole entry, the tested form may be a part): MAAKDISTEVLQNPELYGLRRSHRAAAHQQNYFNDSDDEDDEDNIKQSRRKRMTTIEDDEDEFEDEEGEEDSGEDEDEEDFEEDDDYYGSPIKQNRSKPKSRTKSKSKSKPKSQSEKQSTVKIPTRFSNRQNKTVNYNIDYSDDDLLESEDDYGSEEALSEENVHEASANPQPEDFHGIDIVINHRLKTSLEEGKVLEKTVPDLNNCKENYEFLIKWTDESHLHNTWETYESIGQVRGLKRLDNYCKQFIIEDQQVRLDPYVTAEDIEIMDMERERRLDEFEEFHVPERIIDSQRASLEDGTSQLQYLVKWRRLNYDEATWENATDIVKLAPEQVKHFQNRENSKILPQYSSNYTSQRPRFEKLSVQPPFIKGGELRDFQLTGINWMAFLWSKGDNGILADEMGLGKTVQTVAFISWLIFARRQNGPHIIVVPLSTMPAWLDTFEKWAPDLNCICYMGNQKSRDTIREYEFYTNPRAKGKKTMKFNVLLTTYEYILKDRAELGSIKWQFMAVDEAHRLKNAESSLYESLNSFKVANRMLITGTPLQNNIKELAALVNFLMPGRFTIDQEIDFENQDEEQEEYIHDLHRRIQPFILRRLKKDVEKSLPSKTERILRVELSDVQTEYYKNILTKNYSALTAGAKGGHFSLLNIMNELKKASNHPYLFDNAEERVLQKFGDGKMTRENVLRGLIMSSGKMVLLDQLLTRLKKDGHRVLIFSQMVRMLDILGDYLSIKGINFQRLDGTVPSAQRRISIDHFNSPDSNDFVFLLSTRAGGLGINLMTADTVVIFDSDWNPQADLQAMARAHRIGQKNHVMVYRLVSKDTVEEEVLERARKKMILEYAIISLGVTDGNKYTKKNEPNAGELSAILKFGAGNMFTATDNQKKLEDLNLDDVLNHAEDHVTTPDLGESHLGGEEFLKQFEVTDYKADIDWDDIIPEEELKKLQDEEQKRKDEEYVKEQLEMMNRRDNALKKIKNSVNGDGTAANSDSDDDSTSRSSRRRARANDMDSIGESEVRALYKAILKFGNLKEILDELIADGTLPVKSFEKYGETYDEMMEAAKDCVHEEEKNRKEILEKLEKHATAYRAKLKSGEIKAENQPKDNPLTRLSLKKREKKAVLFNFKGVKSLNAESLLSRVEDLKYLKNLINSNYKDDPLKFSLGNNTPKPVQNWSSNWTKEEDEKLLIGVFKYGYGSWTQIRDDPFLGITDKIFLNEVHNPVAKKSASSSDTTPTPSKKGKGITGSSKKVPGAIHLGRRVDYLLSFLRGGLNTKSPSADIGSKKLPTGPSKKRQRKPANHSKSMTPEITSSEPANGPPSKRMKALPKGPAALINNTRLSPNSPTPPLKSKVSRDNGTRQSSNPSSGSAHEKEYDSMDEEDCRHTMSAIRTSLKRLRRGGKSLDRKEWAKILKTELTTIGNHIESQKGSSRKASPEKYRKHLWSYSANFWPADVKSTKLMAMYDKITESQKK

Turning to `Cn1ncc2c(=O)[nH]c(CN3CCCC3c3cccs3)nc21` (stereo not drawn), the Percent Effect in assay [1] was -2.36%; in assay [2], 20.2%; in assay [3], -1.76%; in assay [4], -3.9%; with Trypanosoma cruzi, -5.38%; in assay [5], 1.14%. Besides, the Percent Effect was 5.32% in [6]; 15.9% in the assay listed under Homo sapiens; 7.39% in [7]; 11.4% in assay [8]; -5.13% in assay [9].
As to `O=C(NCC1CC1)Nc1cccc(N2CCN(CC3CC3)CC2)c1`, the Percent Effect was -6.91% in [1]; 13.5% in [2]; -7.28% in [3]; 31.9% in assay [4]; 5.38% in the assay with Trypanosoma cruzi; 1.24% in assay [5]. Moreover, the Percent Effect was 6.78% in [6]; -5.11% in the assay listed under Homo sapiens; 3.23% in assay [7]; 16.1% in [8]; -13.1% in assay [9].
For `O=C(CCOc1ccccc1)N1CCC(Nc2cccnn2)CC1`, the Percent Effect in [1] is -6.73%; in assay [2], 13.2%; in assay [3], -7.1%; in [4] it was 16.8%; with Trypanosoma cruzi, 2.15%; in [5], -0.719%. Further, the Percent Effect in assay [6] was 5.5%; in the assay listed under Homo sapiens, 8.93%; in [7], 6.4%; in assay [8], 18.5%; in [9] it was -5.39%.
As for `Cc1nnc2n1CCN(C(=O)c1cc(Cl)c[nH]1)C2`, the Percent Effect in assay [1] is -3.51%; in assay [2], -15.8%; in assay [3], 7.83%; in assay [4], 10.9%; with Trypanosoma cruzi, 0.376%; in assay [5], 1.92%. In addition, the Percent Effect is 2.84% in [6]; -3.3% in the assay listed under Homo sapiens; 0.49% in assay [7]; -4.88% in [8]; 3.54% in [9].
On to `c1cnc(N2CCC3(COCc4cnc(-c5cccnc5)nc43)C2)nc1` (stereo not drawn), for which the Percent Effect in assay [1] is -3.71%; in assay [2], -2.7%; in assay [3], 12.2%; in assay [4], -3.8%; in the assay with Trypanosoma cruzi it was -1.86%; in [5] it was -5.41%. Moreover, the Percent Effect is 1.11% in [6]; 3.84% in the assay filed under Homo sapiens; -1.08% in [7]; -10.3% in [8]; -4.41% in [9].
As to `CC(C)OCCN(Cc1cccc(O)c1)C1CCC(O)CC1` (stereo not drawn), the Percent Effect was -4.61% in [1]; 0% in assay [2]; -1.14% in [3]; -7.69% in assay [4]; -5.96% in the assay on Trypanosoma cruzi; 0.744% in assay [5]. Further, the Percent Effect in [6] was 4.89%; in the assay filed under Homo sapiens, -1.68%; in assay [7] it was 0%; in assay [8] it was -1.24%; in assay [9], -0.807%.
As to `Cc1nc2ccccc2c(=O)n1CCC(=O)N1CCNC(=O)C1`, the Percent Effect in [1] is -4.53%; in [2], 10.5%; in assay [3], 6.29%; in assay [4], 11.3%; in the assay on Trypanosoma cruzi, 0.94%; in [5], 0%. Also, the Percent Effect was 3.51% in assay [6]; 2.72% in the assay filed under Homo sapiens; 4.41% in assay [7]; 9.76% in assay [8]; -6.93% in assay [9].
With `COc1cccc(N2CCN(CCC(=O)NC3CCCC3)CC2)c1`, the Percent Effect is -4.61% in assay [1]; 7.89% in assay [2]; 6.03% in assay [3]; 5.22% in assay [4]; -0.292% in the assay on Trypanosoma cruzi; -22.5% in assay [5]. Also, the Percent Effect is 16.6% in assay [6]; 4.41% in the assay listed under Homo sapiens; 9.57% in assay [7]; 13% in assay [8]; -4.62% in assay [9].
